Inconclusive results are not listed. Calls of active or inactive are those of the source. Calls come from the whole dose curve; as a rule, active = well fitted curve in the direction sought with a large enough effect; inconclusive = small, poorly fitted or top-dose-only effect, or effect the other way, or another doubt; inactive = no such curve, though single readings can be large or run the other way.
Target: Alpha-galactosidase A (Homo sapiens) (UniProt P06280)
Assay: Confirmation of Inhibitors of Human alpha-Galactosidase Using Spleen Homogenate; note: 0% is about no effect
Details: alpha-galactosidase enzyme activity; series mostly up to 56.2 µM; activity change: at the top concentration
How it was run: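 AC50 values come from Hill-equation fits of normalised 4-methylumbelliferone fluorescence (365/440 nm, read after NaOH/glycine stop). Enzyme source: spleen homogenate; substrate 1 mM final; pH 5.0 citrate buffer; 40 min at 37C; compound titration 0.5 nM–58 uM.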

Sequence of Alpha-galactosidase A (Homo sapiens) (P06280 32-429 limits assumed): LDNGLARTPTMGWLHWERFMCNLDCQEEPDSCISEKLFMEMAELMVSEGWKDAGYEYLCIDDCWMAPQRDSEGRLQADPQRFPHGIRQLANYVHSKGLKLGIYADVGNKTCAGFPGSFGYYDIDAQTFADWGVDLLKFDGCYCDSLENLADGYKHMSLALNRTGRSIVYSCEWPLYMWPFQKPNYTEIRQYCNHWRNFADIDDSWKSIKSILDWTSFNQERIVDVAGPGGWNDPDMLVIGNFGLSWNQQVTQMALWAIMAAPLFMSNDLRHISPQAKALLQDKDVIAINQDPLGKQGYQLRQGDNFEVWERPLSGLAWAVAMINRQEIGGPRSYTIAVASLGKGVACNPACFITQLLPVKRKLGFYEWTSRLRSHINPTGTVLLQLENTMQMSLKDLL

Activity change, inactive:
CNC(=S)/N=C(\Nc1ccc(C)cc1)c1ccccc1 7.36% [at 23.6 µM]
Cc1ccc(S(=O)(=O)N2CCOCC2)cc1C 6.39%
CCC1c2ccc(C)n2CCN1C(=O)Nc1ccccc1C(=O)OC (stereo unspecified) -2.04%
CC(=O)Nc1ccc(S(=O)(=O)/N=C2/NC(=O)/C(=C\c3ccco3)S2)cc1 -1.55% [at 23.6 µM]
CC1(C)CC(=O)c2cc(C(=O)NCc3ccco3)c(=O)n(-c3ccc(Cl)cc3)c2C1 3.72% [at 23.6 µM]
CC1OC(OC2C(CO)OC(OC3C(CO)OC(O)C(O)C3O)C(O)C2O)C(O)C(O)C1NC1C=C(CO)C(O)C(O)C1O (stereo unspecified) -3.24%
CC(=O)N1CCN(c2ccc(NCc3ccc(C(C)C)cc3)cc2)CC1 -2.87%
CC(=O)Oc1ccc2cc(-c3nc(-c4ccccc4)c(C)s3)c(=O)oc2c1 6.44%
O=S(=O)(c1ccccc1Br)N1CCOCC1 8.81%
O=C(Nc1nnc(-c2cccc(F)c2)s1)Nc1ccccc1F 13.6%
COc1ccc2nc3c(cc2c1)Cn1c-3nc2ccccc2c1=O 21%
CC(=O)c1ccc(NC(=O)COc2ccccc2-c2nc(C)no2)cc1 -1.56%
Cc1sc(-c2cc3cc(Br)ccc3oc2=O)nc1-c1ccccc1 17.2%
CCN(CC)c1ccc(-c2nc3cnccn3c2NC2CCCC2)cc1 -11%
O=c1oc2ccccc2cc1-c1csc(Cc2nc3c(s2)CCCC3)n1 8.5%
COC(=O)c1c(NC(=O)Cn2nc(C(F)F)cc2C(F)F)sc(C)c1C 4.67% [at 23.6 µM]
CN(CCO)S(=O)(=O)c1ccc2c(c1)C(=NNC(N)=O)c1cc(S(=O)(=O)N(C)CCO)ccc1-2 2.47%
c1ccc(-c2nc3nc4ccccc4nc3n2CC2CCCO2)cc1 (stereo unspecified) 10.5% [at 23.6 µM]
Cc1ccc(S(=O)(=O)N2CCN(C(=O)N(c3ccccc3)c3ccccc3)CC2)cc1 7.46%
Cc1nc(-n2nnc(CO)c2CO)nc2c1CCC2 8.66%
Cn1cnc2c(NCc3ccccc3)nc(NCCO)nc21 4.37%
O=S(=O)(c1ccc(-c2ccccc2)cc1)N1CCOCC1 11.5%
CCCCCCc1cc2cc(C(=O)NC)c(=N)oc2cc1O 71.6%
C(=C\c1ccc2ccccc2n1)/c1ccc2c(c1)OCO2 22.9%
COC(=O)CSc1cc([N+](=O)[O-])ccc1NC(=O)OC 6.45% [at 23.6 µM]
Cc1[nH]n(C(N)=S)c(=O)c1N=Nc1ccc2ccccc2c1 3.36%
O=C1CC(N2CCN(c3cccc(C(F)(F)F)c3)CC2)C(=O)N1c1ccc(F)cc1 (stereo unspecified) -6.67% [at 23.6 µM]
Cc1noc(C)c1S(=O)(=O)N(CC(=O)N1CCc2ccccc21)c1ccc(C(C)C)cc1 2.56%
COc1ccc(C2C3=C(CCCC3=O)N(CC(=O)O)C3=C2C(=O)CCC3)cc1Cl 25.7%
CCOc1ccccc1CNc1ccc(O)cc1 -14.5%
O=C(CCc1cccc(S(=O)(=O)N2CCOCC2)c1)NN=C1c2ccccc2-c2ccccc21 -3.69%
C=CCn1c2ccccc2c2nnc(SCC(=O)NC(C(=O)OC)C(C)C)nc21 (stereo unspecified) 3.19% [at 23.6 µM]
OC[C@H]1NC[C@H](O)[C@@H](O)[C@H]1O -7.1% [at 287 µM]
COc1cccc2cc(-c3nc4c(s3)CCc3ccccc3-4)c(=O)oc12 8.58%
CCC1C(=O)NCCN1Cc1nc(-c2ccc(C)s2)oc1C (stereo unspecified) 6.37%

outcome, inactive:
COc1ccc(/C=C/c2nnc(NC(=O)CSc3ccc(Cl)cc3)s2)cc1

Source: PubChem BioAssay AID2108 (National Center for Advancing Translational Sciences (NCATS), 2009)
